Laboratory results: the supplement of paper PMC6555819

What was measured:
Experiment in all cases: PBM binding z-score (relative to random genomic background probes); higher = stronger binding; sequences stand for … in GC…GCGATTGACAGCGTAGAATGAAGG
[1] = system: FXR:RXRa (NR concentration 270 nM, RXRa partner concentration 90 nM)
Procedure, shortened: (§1)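 Ligand-free nuclear receptor dimers were bound for 1 h to custom Agilent 4×180K protein-binding microarrays. Detection used antibodies against each partner (one per run). Binding z-scores rest on regression-normalized fluorescence, with random background probes as the reference.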

[2] = system: LXRa:RXRa (NR concentration 270 nM, RXRa partner concentration 90 nM)
Procedure, shortened: as §1

[3] = system: LXRa homodimer (NR concentration 270 nM)
Procedure, shortened: as §1

[4] = system: LXRb:RXRa (NR concentration 270 nM, RXRa partner concentration 90 nM)
Procedure, shortened: as §1

[5] = system: LXRb homodimer (NR concentration 270 nM)
Procedure, shortened: as §1

[6] = system: PPARa:RXRa (NR concentration 270 nM, RXRa partner concentration 90 nM)
Procedure, shortened: as §1

[7] = system: PPARg:RXRa (NR concentration 180 nM, RXRa partner concentration 90 nM)
Procedure, shortened: as §1

[8] = system: PPARg:RXRa 270nM:90nM, anti-RXR (NR concentration 270 nM, RXRa partner concentration 90 nM)
Procedure, shortened: as §1

[9] = system: PPARg:RXRa 30nM:10nM, anti-RXR (NR concentration 30 nM, RXRa partner concentration 10 nM)
Procedure, shortened: as §1

[10] = system: PPARg:RXRa 90nM:30nM, anti-RXR (NR concentration 90 nM, RXRa partner concentration 30 nM)
Procedure, shortened: as §1

Sequence	PBM binding z-score [1]	PBM binding z-score [2]	PBM binding z-score [3]	PBM binding z-score [4]	PBM binding z-score [5]	PBM binding z-score [6]	PBM binding z-score [7]	PBM binding z-score [8]	PBM binding z-score [9]	PBM binding z-score [10]
TCGCGTAGGTTAGTCGGGGCATTCAGCCAACATA	0.0922	-0.043	-0.337	0.83	-0.797	0.69	-0.444	0.614	0.929	0.992
ATCTCTAGGTAAAAGTTCAGTAAATCCCGAGGAT	0.994	1.49	1.5	1.29	1.31	4.43	7.76	7.37	6.62	8.13
TCTATCAGTTGAAGGGCAACCGACGAGTCCGTTT	0.369	0.777	-0.273	0.501	-0.0897	0.935	0.152	2	3.44	2.89
ATATGTAGGTTACATCAGGGTCATTCAGGCTATG	3.26	4.84	2.29	3.97	0.66	5.17	6.84	5.54	3.17	4.87
GCTGCTAGTTCAGGTTGGTCAGCTAACGGGTACG	-0.234	-0.0295	-0.196	-0.351	-0.495	-0.285	-0.479	-0.127	-0.906	-0.226
CCTTACGGCTCAAGGTTATAGCACGGGTGGTACG	0.272	0.347	0.117	0.126	-0.259	0.445	0.607	0.552	0.388	0.076
CGAACGAGGGCAGGAGTTGATAGCAAATGCCGAT	-0.327	-0.217	-0.463	-0.569	-1	0.441	1.17	1.46	-0.21	1.07
TCATATTGGTAAATGCTAGGTGAAAGTCCGATCT	0.86	0.817	0.679	0.796	0.681	0.861	0.033	1.9	3.55	2.76
CAAACTAGGTCCCAGAGGTCAAAGTCCGTGCGTA	4.91	5.18	5.61	5.18	1.42	4.98	4.51	4.75	2.13	4.08
ATTTCTAGGTAAAAGTTCAGTGAATCCCGAGGAT	1.14	1.71	1.53	1.49	1.12	5.27	9.08	8.85	8.73	10.6
CGAACTAGGTCAGAACCGGACAGTGAAGGATGAT	0.841	0.508	-0.0192	0.198	-0.379	2.72	4.56	4.31	1.5	3.4
TGTCAAAGTACAAAGGTAACGTAAGTATCCACAC	0.237	0.465	-0.185	0.542	-0.294	1.67	3.64	4.32	1.97	3.96
CGAACGAGGGCATGAGTTGATAGCCAATGCCGAT	0.587	0.378	-0.567	-0.0834	-0.821	1.33	1.39	1.49	0.255	0.727
TCTTGTAGATCAAAGGTTATGAAAGCCGAAGCCT	1.67	2.16	0.00882	2.21	0.156	4.58	7.9	7.7	7.23	8.56
AGAACGAGGGCACGCTGAGTTGACAGCAGAGTAG	0.953	0.796	-0.526	0.312	-1.2	2.46	2.25	1.73	0.191	0.731
TCTGACAGGTGAAGGTAACTCAGGTACGCAGTCG	0.497	1.97	-0.123	0.856	-0.258	1.14	0.602	1.55	2.9	2.32
TAGCCTAGGTCATGGGCCAGTAAACCACGCGAAC	4.54	3.68	0.175	2.43	-0.182	4.46	3.46	3.97	1.13	2.88
CGTCCAATGTCAGAGAGGTCAGTGAATGCCGAGT	2.31	2.29	1.37	2.24	0.168	2.69	0.78	1.62	0.224	1.18
